# In PubChem BioAssay (EPA / NIEHS):
# “And” between values parts separate entries of the source, which are not always exact repeats. Identical values can stand only once. Results filed as inconclusive are left out. Some compounds were tested as several samples or in several runs, with calls that do not always agree. The source made the active and inactive calls. Rule for the calls, unless noted: active = hit-call score of the fitted dose curve at least 0.9, where 1 is the maximum; inconclusive = response in the unintended direction; inactive = score below 0.9.
# Experiments:
# [1] = BSK_4H_Eotaxin3: BioMAP Diversity Plus: 4H Assay for Eotaxin 3 Biomarker Activity (AID 2283000; active = hit-call score of the fitted dose curve at least 0.9, where 1 is the maximum; inactive = score below 0.9;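 for outcome: CCL26 protein level quantified by ELISA in parallel with SRB cytotoxicity check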); conditions: primary human endothelial cells (HUVEC); actives raise or lower the signal
# How it was run: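 Eotaxin-3 (CCL26) levels were measured by ELISA in HUVEC primary cultures 24 h post-dosing. Gain or loss of signal was fitted in both directions, with DMSO serving as baseline and negative control.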
# [2] = target: human Peroxisome Proliferator-activated Receptor alpha (PPARa), PPARA (gene 5465) (UniProt Q07869); experiment: ATG_PPARa_TRANS: Attagene TRANS-FACTORIAL HepG2 Assay for human Peroxisome Proliferator-activated Receptor alpha (PPARa) (AID 2283001);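 for AC50: potency for gain of reporter signal over DMSO so agonist or activator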
# How it was run: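 Reporter transcripts quantified by RT-PCR plus capillary electrophoresis after 24 h treatment, fitted upward relative to DMSO. Cells: human HepG2 transiently carrying multiple GAL4-UAS reporter units driven by NR-Gal4 chimeras.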
# [3] = read-out: Intercellular Adhesion Molecule 1 (ICAM1), ICAM1 (gene 3383); experiment: BSK_3C_ICAM1: BioMAP Diversity Plus: 3C Assay for Intercellular Adhesion Molecule 1 (ICAM1) Biomarker Activity (AID 2283003; active = hit-call score of the fitted dose curve at least 0.9, where 1 is the maximum; inactive = score below 0.9); conditions: primary human endothelial cells (HUVEC); actives raise or lower the signal
# How it was run: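 ELISA readout of ICAM1 in human umbilical vein endothelial cells in the 3C system, taken 24 h post-dose. Gain or loss of signal versus DMSO was fitted in both directions, with SRB total-protein staining run in parallel.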
# [4] = target: human Retinoic Acid Receptor beta (RARb), RARB (gene 5915) (UniProt P10826); experiment: ATG_RARb_TRANS: Attagene TRANS-FACTORIAL HepG2 Assay for human Retinoic Acid Receptor beta (AID 2283004)
# How it was run: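 HepG2 cells were transiently transfected with GAL4-UAS reporter units that report activity of exogenous chimeric NR-Gal4 proteins, then exposed to compound for 24 h. Reporter mRNA was quantified by RT-PCR with capillary electrophoresis fluorescence, as gain of signal over DMSO.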
# [5] = target: Retinoic acid receptor alpha (Homo sapiens) (UniProt P10276); experiment: ATG_RARa_TRANS: Attagene TRANS-FACTORIAL HepG2 Assay for human Retinoic Acid Receptor alpha (RARa) (AID 2283005);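 for AC50: potency for increased reporter signal meaning RARa activation over DMSO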
# How it was run: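 Reporter transcripts, measured by RT-PCR with fluorescent labeling and capillary electrophoresis after 24 h dosing, reflect activity of an exogenous human RARa–GAL4 fusion in transiently transfected HepG2. Fitted for increase relative to DMSO.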
# [6] = BSK_3C_Proliferation: Cell Proliferation Assessment in the BioMAP Diversity Plus: 3C Assay (AID 2283006; active = hit-call score of the fitted dose curve at least 0.9, where 1 is the maximum; inactive = score below 0.9;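 for AC50: potency may reflect either rise or fall in cell number versus DMSO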); conditions: primary human endothelial cells (HUVEC)
# How it was run: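 Proliferation as total protein: sulforhodamine B (0.1%) stain of TCA-fixed subconfluent human umbilical vein endothelial cells, absorbance 560 nm, 48 h after dosing. Activity fitted in both directions against DMSO baseline.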
# [7] = target: Peroxisome proliferator-activated receptor gamma (Homo sapiens) (UniProt P37231); experiment: ATG_PPARg_TRANS: Attagene TRANS-FACTORIAL HepG2 Assay for human Peroxisome Proliferator-activated Receptor-gamma (PPARg) (AID 2283007)
# How it was run: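 Read-out: reporter mRNA induction, detected by fluorescence after RT-PCR and capillary electrophoresis. Transiently transfected human HepG2 liver cells carrying a chimeric NR-Gal4 construct were dosed for 24 h; activity was fitted upward relative to DMSO.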
# [8] = target: Nuclear receptor subfamily 1 group I member 2 (Homo sapiens) (UniProt O75469); experiment: ATG_PXR_TRANS: Attagene TRANS-FACTORIAL HepG2 Assay for human Pregnane X Receptor (PXR) (AID 2283008)
# How it was run: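 Transient HepG2 transfectants carrying multiplexed reporter transcription units; PXR activity read through a Gal4 chimera. 24 h exposure. RT-PCR/CE fluorescence; upward curve fit referenced to DMSO.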
# [9] = target: human Retinoic Acid Receptor gamma (RARg), RARG (gene 5916) (UniProt P13631); experiment: ATG_RARg_TRANS: Attagene TRANS-FACTORIAL HepG2 Assay for human Retinoic Acid Receptor gamma (RARg) (AID 2283009)
# How it was run: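 Transactivation of exogenous RARg-Gal4 fusion measured as reporter transcript induction after 24 h in transfected HepG2 cells. RNA reverse-transcribed, amplified, fluorescently labeled and resolved by capillary electrophoresis; increase relative to DMSO.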
# [10] = target: human RAR-related Orphan Receptor beta (RORb), RORB (gene 6096) (UniProt Q92753); experiment: ATG_RORb_TRANS: Attagene TRANS-FACTORIAL HepG2 Assay for human RAR-related Orphan Receptor beta (RORb) (AID 2283010)
# How it was run: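 Read-out is reporter mRNA induction, quantified by RT-PCR with fluorescent capillary electrophoresis, 24 h post-dose in transiently transfected HepG2 expressing exogenous NR-Gal4 chimera. Activity fitted upward versus DMSO.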
# human Peroxisome Proliferator-activated Receptor alpha (PPARa), PPARA (gene 5465), sequence (Q07869 whole entry, looked up, the tested form may be a part): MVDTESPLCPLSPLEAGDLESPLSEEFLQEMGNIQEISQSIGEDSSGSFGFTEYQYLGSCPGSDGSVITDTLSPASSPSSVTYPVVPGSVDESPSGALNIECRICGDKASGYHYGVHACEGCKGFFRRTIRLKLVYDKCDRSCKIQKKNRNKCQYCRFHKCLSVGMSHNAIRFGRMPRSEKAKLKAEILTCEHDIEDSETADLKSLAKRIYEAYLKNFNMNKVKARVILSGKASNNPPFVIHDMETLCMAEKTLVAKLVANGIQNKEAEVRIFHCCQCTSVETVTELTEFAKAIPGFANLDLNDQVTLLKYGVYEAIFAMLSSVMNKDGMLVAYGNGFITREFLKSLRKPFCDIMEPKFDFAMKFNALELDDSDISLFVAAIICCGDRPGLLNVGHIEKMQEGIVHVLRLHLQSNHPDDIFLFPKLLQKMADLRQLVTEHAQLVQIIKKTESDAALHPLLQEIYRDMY
# Retinoic acid receptor alpha (Homo sapiens), sequence (P10276 whole entry, looked up, the tested form may be a part): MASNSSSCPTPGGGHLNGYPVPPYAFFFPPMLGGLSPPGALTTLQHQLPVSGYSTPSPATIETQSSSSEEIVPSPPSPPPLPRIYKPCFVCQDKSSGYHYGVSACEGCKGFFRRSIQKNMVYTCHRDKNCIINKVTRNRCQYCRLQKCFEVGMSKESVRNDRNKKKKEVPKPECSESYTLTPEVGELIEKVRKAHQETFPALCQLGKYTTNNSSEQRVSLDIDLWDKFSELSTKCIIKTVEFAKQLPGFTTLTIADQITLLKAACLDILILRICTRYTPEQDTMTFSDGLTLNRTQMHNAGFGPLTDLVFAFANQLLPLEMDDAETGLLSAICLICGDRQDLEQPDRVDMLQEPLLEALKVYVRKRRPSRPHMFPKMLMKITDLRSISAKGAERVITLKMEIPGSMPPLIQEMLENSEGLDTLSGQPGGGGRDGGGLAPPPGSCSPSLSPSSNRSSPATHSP
# human Retinoic Acid Receptor beta (RARb), RARB (gene 5915), sequence (P10826 whole entry, looked up, the tested form may be a part): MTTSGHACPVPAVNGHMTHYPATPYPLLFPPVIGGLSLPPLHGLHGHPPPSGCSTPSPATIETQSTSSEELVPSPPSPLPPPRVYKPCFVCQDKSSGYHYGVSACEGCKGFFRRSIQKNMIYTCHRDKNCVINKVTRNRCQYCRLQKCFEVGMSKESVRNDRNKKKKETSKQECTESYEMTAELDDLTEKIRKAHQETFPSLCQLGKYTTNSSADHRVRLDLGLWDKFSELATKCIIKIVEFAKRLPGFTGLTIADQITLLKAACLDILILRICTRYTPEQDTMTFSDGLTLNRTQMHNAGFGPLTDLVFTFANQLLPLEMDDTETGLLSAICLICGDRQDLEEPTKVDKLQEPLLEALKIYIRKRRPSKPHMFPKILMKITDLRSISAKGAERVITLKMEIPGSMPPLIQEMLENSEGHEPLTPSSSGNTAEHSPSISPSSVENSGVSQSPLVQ
# human Retinoic Acid Receptor gamma (RARg), RARG (gene 5916), sequence (P13631 whole entry, looked up, the tested form may be a part): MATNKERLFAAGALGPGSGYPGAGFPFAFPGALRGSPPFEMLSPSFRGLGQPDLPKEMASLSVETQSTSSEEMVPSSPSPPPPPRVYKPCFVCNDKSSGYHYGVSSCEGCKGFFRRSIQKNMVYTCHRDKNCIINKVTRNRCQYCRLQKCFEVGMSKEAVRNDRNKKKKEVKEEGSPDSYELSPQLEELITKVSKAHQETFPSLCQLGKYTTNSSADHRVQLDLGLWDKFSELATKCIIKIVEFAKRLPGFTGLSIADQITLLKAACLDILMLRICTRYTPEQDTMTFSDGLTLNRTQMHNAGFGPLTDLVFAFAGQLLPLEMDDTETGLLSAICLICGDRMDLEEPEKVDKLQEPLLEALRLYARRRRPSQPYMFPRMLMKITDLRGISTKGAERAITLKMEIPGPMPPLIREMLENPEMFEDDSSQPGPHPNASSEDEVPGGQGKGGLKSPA
# human RAR-related Orphan Receptor beta (RORb), RORB (gene 6096), sequence (Q92753 whole entry, looked up, the tested form may be a part): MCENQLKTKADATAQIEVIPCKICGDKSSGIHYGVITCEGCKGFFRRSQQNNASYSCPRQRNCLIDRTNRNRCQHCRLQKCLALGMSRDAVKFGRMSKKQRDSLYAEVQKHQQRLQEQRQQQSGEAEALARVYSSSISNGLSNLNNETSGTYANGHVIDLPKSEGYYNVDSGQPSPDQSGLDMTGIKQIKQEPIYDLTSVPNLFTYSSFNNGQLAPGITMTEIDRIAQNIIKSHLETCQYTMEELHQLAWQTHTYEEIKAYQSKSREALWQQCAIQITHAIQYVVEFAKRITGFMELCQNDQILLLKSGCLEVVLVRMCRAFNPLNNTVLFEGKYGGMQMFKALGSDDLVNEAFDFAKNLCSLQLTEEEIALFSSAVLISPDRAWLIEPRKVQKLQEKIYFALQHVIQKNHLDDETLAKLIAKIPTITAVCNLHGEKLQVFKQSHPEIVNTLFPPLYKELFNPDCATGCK
# Nuclear receptor subfamily 1 group I member 2 (Homo sapiens), sequence (O75469 whole entry, looked up, the tested form may be a part): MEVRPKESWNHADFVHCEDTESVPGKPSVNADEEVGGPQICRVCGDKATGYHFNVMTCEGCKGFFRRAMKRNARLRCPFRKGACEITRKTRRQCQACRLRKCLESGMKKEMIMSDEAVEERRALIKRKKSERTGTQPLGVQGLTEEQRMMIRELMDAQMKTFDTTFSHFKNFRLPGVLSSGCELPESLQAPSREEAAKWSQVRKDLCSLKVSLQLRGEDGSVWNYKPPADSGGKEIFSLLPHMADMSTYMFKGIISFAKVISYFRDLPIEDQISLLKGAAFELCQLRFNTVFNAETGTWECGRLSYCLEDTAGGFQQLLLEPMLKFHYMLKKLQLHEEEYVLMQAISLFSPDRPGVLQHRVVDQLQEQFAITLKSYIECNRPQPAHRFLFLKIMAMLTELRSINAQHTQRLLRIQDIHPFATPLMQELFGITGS
# Peroxisome proliferator-activated receptor gamma (Homo sapiens), sequence (P37231 whole entry, looked up, the tested form may be a part): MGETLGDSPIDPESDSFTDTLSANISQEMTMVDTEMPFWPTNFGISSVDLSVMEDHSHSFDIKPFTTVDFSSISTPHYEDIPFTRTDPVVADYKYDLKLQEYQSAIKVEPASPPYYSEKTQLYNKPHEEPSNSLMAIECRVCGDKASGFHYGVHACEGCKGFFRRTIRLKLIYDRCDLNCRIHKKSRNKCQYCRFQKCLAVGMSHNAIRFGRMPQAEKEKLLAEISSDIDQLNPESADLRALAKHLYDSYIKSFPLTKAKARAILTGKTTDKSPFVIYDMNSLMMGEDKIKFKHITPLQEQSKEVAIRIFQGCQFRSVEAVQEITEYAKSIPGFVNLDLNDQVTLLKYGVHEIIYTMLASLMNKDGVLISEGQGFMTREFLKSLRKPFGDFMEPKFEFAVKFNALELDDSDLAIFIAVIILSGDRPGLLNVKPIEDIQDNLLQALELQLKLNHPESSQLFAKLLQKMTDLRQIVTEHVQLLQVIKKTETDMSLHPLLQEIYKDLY
smiles,measurement,setting,value
CCCCOC(=O)c1ccccc1C(=O)OCCCC,outcome,[1],inactive
same,outcome,[2],inactive
same,outcome,[3],inactive
same,outcome,[5],inactive
same,AC50,[6],22.9 µM (active)
same,outcome,[6],inactive
same,AC50,[7],44.9 µM (active) and 43.7 µM (active)
same,outcome,[7],inactive
same,AC50,[8],56.4 µM (active)
same,outcome,[8],inactive
same,outcome,[9],inactive
same,outcome,[10],inactive
C=CCC1=C(C)[C@@H](OC(=O)[C@@H]2[C@@H](C=C(C)C)C2(C)C)CC1=O,AC50,[1],32.1 µM (active)
same,outcome,[2],inactive
same,outcome,[3],inactive
same,AC50,[5],4.08 µM (active)
same,AC50,[6],33.2 µM (active)
same,AC50,[7],9.45 µM (active)
same,outcome,[8],inactive
same,outcome,[9],inactive
O=C(Nc1ccccc1)Nc1ccnc(Cl)c1,outcome,[1],inactive
same,outcome,[2],inactive
same,outcome,[3],inactive
same,outcome,[4],inactive
same,outcome,[6],inactive
same,AC50,[7],50 µM (active)
same,outcome,[8],inactive
N#Cc1cc(Br)c(O)c(Br)c1,outcome,[1],inactive
same,AC50,[2],15.9 µM (active)
same,outcome,[3],inactive
same,AC50,[6],15.8 µM (active)
same,AC50,[7],29.9 µM (active)
same,outcome,[8],inactive
CCNc1nc(Cl)nc(NC(C)C)n1,outcome,[1],inactive
same,outcome,[2],inactive
same,outcome,[3],inactive
same,outcome,[6],inactive
same,outcome,[7],inactive
same,AC50,[8],24.7 µM (active) and 26.1 µM (active) and 28.1 µM (active)
same,outcome,[8],inactive
C=CC1(C)OC(=O)N(c2cc(Cl)cc(Cl)c2)C1=O (stereo unspecified),outcome,[1],inactive
same,outcome,[2],inactive
same,outcome,[3],inactive
same,outcome,[6],inactive
same,AC50,[7],37.6 µM (active) and 65.6 µM (active)
same,outcome,[7],inactive
same,AC50,[8],23.2 µM (active) and 79.2 µM (active)
same,outcome,[8],inactive
Cc1cc(Cl)ccc1OCC(=O)O,outcome,[1],inactive
same,outcome,[2],inactive
same,outcome,[3],inactive
same,outcome,[6],inactive
same,outcome,[7],inactive
same,outcome,[8],inactive
same,outcome,[10],inactive
COC(=O)C=C(C)OP(=O)(OC)OC,outcome,[1],inactive
same,outcome,[3],inactive
same,outcome,[4],inactive
same,outcome,[5],inactive
same,outcome,[6],inactive
same,outcome,[7],inactive
same,outcome,[8],inactive
same,outcome,[10],inactive
CCCCNC(=O)n1c(NC(=O)OC)nc2ccccc21,outcome,[1],inactive
same,outcome,[2],inactive
same,outcome,[3],inactive
same,outcome,[5],inactive
same,AC50,[6],11.2 µM (active)
same,outcome,[7],inactive
same,outcome,[8],inactive
same,outcome,[9],inactive
CC1COC(Cn2cncn2)(c2ccc(Oc3ccc(Cl)cc3)cc2Cl)O1 (stereo unspecified),AC50,[1],32.9 µM (active)
same,AC50,[3],36.2 µM (active)
same,outcome,[4],inactive
same,outcome,[5],inactive
same,AC50,[6],24.6 µM (active)
same,outcome,[7],inactive
same,outcome,[8],inactive
same,outcome,[9],inactive
CCOc1cc(Oc2ccc(C(F)(F)F)cc2Cl)ccc1[N+](=O)[O-],outcome,[1],inactive
same,outcome,[3],inactive
same,outcome,[4],inactive
same,AC50,[6],13.4 µM (active)
same,AC50,[7],13.5 µM (active)
same,outcome,[8],inactive
N#CC(CCc1ccc(Cl)cc1)(Cn1cncn1)c1ccccc1 (stereo unspecified),outcome,[1],inactive
same,outcome,[3],inactive
same,outcome,[4],inactive
same,outcome,[5],inactive
same,AC50,[6],14.1 µM (active)
same,outcome,[7],inactive
same,outcome,[8],inactive
same,outcome,[9],inactive
COP(=S)(OC)Oc1nc(Cl)c(Cl)cc1Cl,outcome,[1],inactive
same,outcome,[3],inactive
same,outcome,[4],inactive
same,outcome,[5],inactive
same,AC50,[6],31.9 µM (active)
same,AC50,[7],16 µM (active)
same,outcome,[8],inactive
same,outcome,[9],inactive
CNC(=S)S,AC50,[1],27.6 µM (active)
same,outcome,[2],inactive
same,outcome,[3],inactive
same,AC50,[6],20 µM (active)
same,outcome,[7],inactive
same,outcome,[8],inactive
same,outcome,[10],inactive
CCCCNC(=O)OCC#CI,AC50,[1],17.3 µM (active) and 15.1 µM (active)
same,outcome,[2],inactive
same,AC50,[3],29.8 µM (active) and 30 µM (active)
same,outcome,[5],inactive
same,AC50,[6],6.12 µM (active) and 7.64 µM (active)
same,AC50,[7],26.7 µM (active)
same,outcome,[7],inactive
same,outcome,[8],inactive
same,outcome,[9],inactive
same,outcome,[10],inactive
CCON=C(CC)C1=C(O)CC(c2c(C)cc(C)cc2C)CC1=O (stereo unspecified),outcome,[1],inactive
same,outcome,[3],inactive
same,outcome,[4],inactive
same,outcome,[5],inactive
same,outcome,[6],inactive
same,outcome,[7],inactive
same,outcome,[8],inactive
same,outcome,[9],inactive
same,outcome,[10],inactive
CNC(=O)ON=CC(C)(C)SC,outcome,[1],inactive
same,outcome,[2],inactive
same,outcome,[3],inactive
same,outcome,[4],inactive
same,outcome,[5],inactive
same,outcome,[6],inactive
same,outcome,[7],inactive
same,outcome,[8],inactive
same,outcome,[10],inactive
COP(N)(=O)SC (stereo unspecified),outcome,[1],inactive
same,outcome,[2],inactive
same,outcome,[3],inactive
same,outcome,[5],inactive
same,outcome,[6],inactive
same,outcome,[7],inactive
same,outcome,[8],inactive
same,outcome,[9],inactive
same,outcome,[10],inactive
CS/C(C)=N/OC(=O)N(C)SN(C)C(=O)O/N=C(\C)SC,AC50,[1],29.2 µM (active)
same,AC50,[3],31.6 µM (active)
same,outcome,[4],inactive
same,AC50,[6],5.82 µM (active)
same,outcome,[7],inactive
same,outcome,[9],inactive
C#CCOS(=O)OC1CCCCC1Oc1ccc(C(C)(C)C)cc1 (stereo unspecified),AC50,[1],27.7 µM (active)
same,outcome,[3],inactive
same,AC50,[6],9.9 µM (active)
same,outcome,[7],inactive
same,outcome,[8],inactive
same,outcome,[9],inactive
same,outcome,[10],inactive
CC1=C(C(=O)Nc2ccccc2)SCCO1,outcome,[1],inactive
same,outcome,[2],inactive
same,outcome,[3],inactive
same,outcome,[4],inactive
same,outcome,[6],inactive
same,outcome,[7],inactive
same,outcome,[8],inactive
same,outcome,[9],inactive
same,outcome,[10],inactive
Oc1ccccc1-c1ccccc1,outcome,[1],inactive
same,outcome,[2],inactive
same,outcome,[3],inactive
same,outcome,[6],inactive
same,AC50,[7],28.3 µM (active)
same,outcome,[7],inactive
same,AC50,[8],4.15 µM (active)
same,outcome,[8],inactive
CCOC(=O)CC(SP(=S)(OC)OC)C(=O)OCC (stereo unspecified),outcome,[1],inactive
same,outcome,[2],inactive
same,outcome,[3],inactive
same,outcome,[6],inactive
same,AC50,[7],14.2 µM (active) and 25.1 µM (active)
same,AC50,[8],1.53 µM (active)
same,outcome,[8],inactive
O=C(O)c1nc(Cl)ccc1Cl,outcome,[1],inactive
same,outcome,[2],inactive
same,outcome,[3],inactive
same,outcome,[6],inactive
same,outcome,[8],inactive
same,outcome,[10],inactive
CCOC(=O)C(Cl)Cc1cc(-n2nc(C)n(C(F)F)c2=O)c(F)cc1Cl (stereo unspecified),outcome,[1],inactive
same,outcome,[2],inactive
same,outcome,[3],inactive
same,outcome,[4],inactive
same,outcome,[6],inactive
same,AC50,[7],50 µM (active)
same,outcome,[8],inactive
COC(=O)c1ccccc1C(=O)OC,outcome,[1],inactive
same,outcome,[2],inactive
same,outcome,[3],inactive
same,outcome,[4],inactive
same,outcome,[5],inactive
same,outcome,[6],inactive
same,outcome,[7],inactive
same,outcome,[8],inactive
same,outcome,[10],inactive
CN(C)C(=S)SSC(=S)N(C)C,AC50,[1],33.1 µM (active)
same,outcome,[2],inactive
same,AC50,[3],32.1 µM (active)
same,outcome,[4],inactive
same,AC50,[6],7 µM (active)
same,outcome,[8],inactive
same,outcome,[9],inactive
same,outcome,[10],inactive
CCCCC(CC)COC(=O)c1ccccc1C(=O)OCC(CC)CCCC (stereo unspecified),outcome,[1],inactive
same,outcome,[2],inactive
same,outcome,[3],inactive
same,outcome,[5],inactive
same,AC50,[6],12.7 µM (active)
same,AC50,[7],39 µM (active)
same,AC50,[8],32.9 µM (active)
same,outcome,[9],inactive
O=C(O)COc1nc(Cl)c(Cl)cc1Cl,outcome,[1],inactive
same,outcome,[3],inactive
same,outcome,[4],inactive
same,outcome,[5],inactive
same,outcome,[6],inactive
same,AC50,[7],50 µM (active)
same,outcome,[8],inactive
same,outcome,[9],inactive
